# Laboratory results from PMC5540273 (PLoS ONE, 2017).
# How the values were obtained:
# Conditions in all cases: concentration: 1 μM, replicates: in singlicate; n = 1
# STK36 = tested on: STK36
# STK39 = tested on: STK39
# SYK = tested on: SYK
# SgK110 = tested on: SgK110
# TAK1 = tested on: T1, TAK1
# T1 construct: gene MAP3K7
# TAOK1 = tested on: TAOK1
# TAOK2 = tested on: TAOK2
# TAOK3 = tested on: TAOK3
# TBK1 = tested on: TBK1
# TEC = tested on: TEC
# TESK1 = tested on: TESK1
# TGFBR1 = tested on: TGFBR1
# TGFBR2 = tested on: TGFBR2
# TIE1 = tested on: TIE1
# TIE2 = tested on: T2, TIE2
# T2 construct: gene TEK
# TLK1 = tested on: TLK1
# TLK2 = tested on: TLK2
# TNIK = tested on: TNIK
# TNK1 = tested on: TNK1
# TNK2 = tested on: TNK2
# 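Further: KINOMEscan kinase panel screen.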
SMILES,%Inh (STK36) [%],%Inh (STK39) [%],%Inh (SYK) [%],%Inh (SgK110) [%],%Inh (TAK1) [%],%Inh (TAOK1) [%],%Inh (TAOK2) [%],%Inh (TAOK3) [%],%Inh (TBK1) [%],%Inh (TEC) [%],%Inh (TESK1) [%],%Inh (TGFBR1) [%],%Inh (TGFBR2) [%],%Inh (TIE1) [%],%Inh (TIE2) [%],%Inh (TLK1) [%],%Inh (TLK2) [%],%Inh (TNIK) [%],%Inh (TNK1) [%],%Inh (TNK2) [%]
CC(C)c1nc(-c2ccc(F)c(NS(=O)(=O)c3c(F)cccc3F)c2)c(-c2ccnc(Nc3ccc(N4CCOCC4)nc3)n2)s1 [GSK1804250],100,11,46,0,46,4,0,5,6,45,96.2,90.8,92.9,87,98.9,19,11,27,100,99.5
Cc1ccc(O)cc1Nc1ccnc2ccc(C(C)(C)C)cc12 [GW856805],0,43,24,0,57,35,13,28,27,31,0,8,93.2,38,39,0,31,0,69,13
Cc1cc(-c2c(-c3ccc(F)cc3)ncn2CCCN2CCOCC2)nc(N)n1 [SB-222517],18,7,26,40,3,0,38,0,42,0,14,0,0,27,20,0,34,0,26,0
COc1cc(Nc2nccc(N3CCC(NC(=O)Nc4ccc5c(c4)OCO5)C3)n2)cc(OC)c1OC (stereo not drawn) [GSK1379766],0,9,39,0,0,0,0,0,33,6,22,22,0,42,0,0,0,0,20,9
COc1ccc(NC(=O)c2ccoc2)cc1-c1ccc(C(=O)NCC2CC2)cc1 [GW810437],0,10,12,36,18,23,24,15,8,0,6,37,0,0,5,2,12,21,16,0
Cc1ccc(NC(=O)c2ccc(Cl)c(Cl)c2)cc1-c1ccc(C(=O)Nc2ccncc2)cc1 [GSK1398460],0,0,21,4,12,0,0,0,23,15,29,0,0,0,0,8,6,0,29,19
CC(C)NCC(Cc1ccccc1)NC(=O)c1cc(Br)c(-c2ccnc3[nH]ccc23)s1.Cl.Cl (stereo not drawn) [GSK1383281],0,0,0,73,0,41,0,0,20,0,47,1,0,69,0,8,13,5,0,0
CC(C)(C)c1ccc(C(=O)Nc2cn3cc(-n4ccnc4)ccc3n2)cc1,10,0,0,15,9,0,0,0,24,0,0,0,0,3,17,4,0,2,0,0
COc1ccc(C2=C(Nc3cccc(O)c3)C(=O)NC2=O)cc1 [SB-390766],100,34,0,100,0,0,1,0,0,14,12,20,0,0,0,0,4,0,0,5
